VP16 counter: VP16 counterscreen qHTS for inhibitors of ROR gamma transcriptional activity | Drosophila S2 Gal4-VP16 UAS-luciferase, luminescence, 20 h | Potency, µM (highest dose often 53.6 µM), inactives show at the highest dose activity, negative = inhibition, actives largely listed as inhibitors | 3.5% of 310,000 active;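 note: Gal4-VP16 expression switched on by copper sulfate through the metallothionein promoter; % is set by controls: 0 for no effect and ±100 for the full control effect; nearly all actives have a fitted effect of over 50% in size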
KB-3-1 cytotox: qHTS assay for MDR1-selective chemotherapeutics: Primary screen using the parental adenocarcinoma cell KB-3-1; 1.4% of 400,000 active; KB-3-1 viability, CellTiter-Glo ATP luminescence, 72 h; AID 1347075, 2019; Potency, µM (doses to about 46.1 µM), actives largely listed as cytotoxic; note: % is set by controls: 0 for no effect and ±100 for the full control effect; nearly all actives have a fitted effect of over 60% in size
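Using CellTiter-Glo luminescence, growth of non-resistant KB-3-1 adenocarcinoma cells is assessed 72 h after pin-tool compound addition at 37 °C. Normalized responses across the concentration series yield fitted curves.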
RORg inh: qHTS for inhibitors of ROR gamma transcriptional activity | Nuclear receptor ROR-gamma (Mus musculus), P51450 | Drosophila S2 Gal4-RORgamma UAS-luciferase reporter, 20 h | Potency, µM (titrated, usually from 53.6 µM), for the others: at the top dose activity change, negative = inhibition, usual class: inhibitors | 5.4% of 310,000 active | AID 2551, 2010; note: % is set by controls: 0 for no effect and ±100 for the full control effect; nearly all actives have a fitted effect of over 60% in size
Target sequence (P51450 whole entry, looked up, the tested form may be a part): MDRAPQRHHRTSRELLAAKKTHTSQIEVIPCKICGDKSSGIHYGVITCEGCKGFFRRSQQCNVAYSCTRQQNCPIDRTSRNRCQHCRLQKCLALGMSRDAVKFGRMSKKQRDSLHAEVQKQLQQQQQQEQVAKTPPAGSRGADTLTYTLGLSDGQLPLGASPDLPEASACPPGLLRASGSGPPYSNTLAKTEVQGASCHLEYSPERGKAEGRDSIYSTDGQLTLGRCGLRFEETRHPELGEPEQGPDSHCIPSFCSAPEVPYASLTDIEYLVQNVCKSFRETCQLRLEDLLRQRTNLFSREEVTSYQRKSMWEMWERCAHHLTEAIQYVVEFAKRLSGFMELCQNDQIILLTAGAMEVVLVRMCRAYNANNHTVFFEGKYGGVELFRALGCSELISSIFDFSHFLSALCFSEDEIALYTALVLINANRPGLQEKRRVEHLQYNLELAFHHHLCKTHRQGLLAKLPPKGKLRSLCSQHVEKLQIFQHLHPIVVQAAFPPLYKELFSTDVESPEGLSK
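Schneider cells (Drosophila), stable Gal4 DBD–ROR gamma + UAS-luc; 1 hr cmpd preincubation; Cu2+ induction 700 uM final; 20 hr ambient; luminescence.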
KB-V1 MDR tox: qHTS assay for MDR1-selective chemotherapeutics: Primary screen using the drug-selected MDR subline cells KB-V1. AID 1347076, 2019. Potency, µM (titrated, usually from 46.1 µM), usual class: cytotoxic. 3.4% of 400,000 active. KB-V1 MDR cells viability, CellTiter-Glo, 72 h; note: % is set by controls: 0 for no effect and ±100 for the full control effect; nearly all actives have a fitted effect of over 60% in size
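Compound-treated KB-V1 multidrug-resistant cells, 72 h, 37 degrees C; viability by CellTiter-Glo. Fitted qHTS curves give the values.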
MCF10A rereplic: A quantitative high throughput screen for small molecules that induce DNA re-replication in MCF 10a normal breast cells; Potency, µM (top dose mostly 46.1 µM), for inactives: top-dose activity, positive = re-replication, hits mostly activators; 2.9% of 350,000 active; MCF 10A DNA re-replication, Hoechst nuclear intensity, 48 h; note: % of control where 0% means no effect; nearly all actives have a fitted effect of over 50% in size
SW480 rerep: A quantitative high throughput screen for small molecules that induce DNA re-replication in SW480 colon adenocarcinoma cells; SW480 DNA re-replication, Hoechst DNA content imaging, 48 h; Potency, µM (top dose mostly 46.1 µM), for the others: at the highest dose re-replication activation, most hits filed as activators; 1.8% of 340,000 active; note: % of control where 0% means no effect; nearly all actives have a fitted effect of over 55% in size
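Treated cells incubate 48 hr (37 C, 5% CO2), are stained 40 min with Hoechst, and nuclear fluorescence is enumerated; a rise in nuclei with high DNA signal marks re-replication.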
Numbers without * were called inactive; i = inactive; u = inconclusive; x = not tested or not shown; [ ] = dose if it differs, or a comment. This is a sample that favours compounds with a hit; in the whole collection about 10% have one here. Calls come from the whole dose curve; as a rule, active = well fitted curve in the direction sought with a large enough effect; inconclusive = small, poorly fitted or top-dose-only effect, or another doubt; inactive = no such curve, though single readings can be large; an effect the other way counts as inactive or inconclusive. Potency is the fitted concentration of half-maximal effect.

SMILES | VP16 counter | KB-3-1 cytotox | RORg inh | KB-V1 MDR tox | MCF10A rereplic | SW480 rerep
Cc1ccc(C(=O)Nc2ccc(Cl)cn2)cc1S(=O)(=O)N1CCOCC1 | -2.3% | i | 5.6% | u | 6.7% | -1.0%
CN1CCN(C(=S)NC(=O)c2ccccc2Cl)CC1 | 17.8µM* | i | 14.1µM* | i | -2.1% | -5.5%
CCc1cc2c(NCC3CCCO3)ncnc2s1 (configuration not stated) | -9.5% | u | 14.8% | 16.4µM* | 17.0% | 2.0%
Cc1ccc(CCNc2ncnc3onc(C)c23)cc1 | x | 2.91µM* | x | i | x | x
CN(Cc1ccc(Cl)cc1)C(=O)CCl | u | 16.4µM* | u | u | u | u
COc1ccc(O[C@H]2C=C[C@@H](c3ccccc3)O[C@H]2COC(=O)CC/C(C)=N\OC[C@@H](O)COCc2ccco2)cc1 | -7.3%[10 µM] | x | 39.2%[10 µM] | x | x | x
COC(=O)c1ccccc1NC(=O)CSc1nc2ccccc2nc1Cc1ccc(F)cc1 | x | i | x | u | x | x
O=C1C(C=Nc2ccccc2O)=C(O)c2ccccc21 | 7.08µM* | i | 3.98µM* | i | 5.17µM* | u
COCCn1c(=O)c(-c2ccc(Cl)cc2)nc2cnc(Oc3ccccc3)nc21 | 11.5% | x | 11.0% | x | x | x
CCOC(=O)C1=C(O)CSC1=Nc1cccc2ccccc12 | -3.0% | i | 0.2% | 23.1µM* | 2.6% | -41.1%
CCOc1cc(-c2cc(-c3ccccc3)nc(N)c2C#N)ccc1O | -7.2% | i | -8.4% | i | u | u
CCCCOC(=O)c1ccc(NC(=O)Cn2nnc3sc4c(c3c2=O)CCCC4)cc1 | x | i | x | i | x | x
COc1ccc(C(=O)/C=C/c2ccc(N3CCCCC3)c([N+](=O)[O-])c2)cc1 | 12.1% | u | u | u | 8.2µM* | u
O=C(Nc1nnc(-c2ccc(Cl)cc2)o1)NC1CCCCC1 | 3.55µM* | i | u | i | 2.7% | 3.7%
COC(=O)c1cccc(NC(=S)N2CCN(c3ccccc3F)CC2)c1 | 1.7% | i | 14.1µM* | i | -5.1% | 4.5%
CCOC(=O)c1ccccc1NC(=O)CN1C(=O)CC(c2ccco2)Sc2ccccc21 (configuration not stated) | x | i | x | u | x | x
O=c1c(-c2ccc(F)cc2)nc2cnc(N3CCOCC3)nc2n1CCc1ccccc1 | 1.0% | x | -12.5% | x | x | x
O=C(Cn1cnc2c(nnn2-c2cccc(Cl)c2)c1=O)N1CCCC1 | -1.3% | i | -3.4% | 13µM* | 4.2% | -0.1%
CCC(C)(C)c1ccc2c(c1)C(=O)c1ccccc1C2=O | 1.8% | i | -2.4% | u | u | -0.4%
CCOc1ccccc1NC(=O)Cn1nnc(C(=O)NCc2ccc3c(c2)OCO3)c1N | 2.6% | 9.2µM* | -1.4% | u | 4.61µM* | u
Fc1ccc(-c2cc3nc4c(c(N5CCOCC5)n3n2)CCCC4)cc1 | -11.0% | i | 3.16µM* | u | 10.5% | 0.7%
O=C(Oc1ccc(Cl)c2cccnc12)c1cccnc1 | 1µM* | i | 0.891µM* | i | u | u
CCCCNC(=S)NNC(=O)c1nn(C)cc1Cl | -29.9% | i | 14.1µM* | i | -3.2% | -2.6%
COC(=O)C(NC(=O)CC(C)C)(Nc1nc2c(s1)CCCC2)C(F)(F)F (configuration not stated) | x | i | x | i | x | x
COc1ccc2no[n+]([O-])c2c1 | 7.08µM* | x | 6.31µM* | x | x | x
SMILES | VP16 counter | KB-3-1 cytotox | RORg inh | KB-V1 MDR tox | MCF10A rereplic | SW480 rerep
Nc1cc(=O)[nH]c(SCCOc2ccccc2)n1 | 0.1% | u | 1.6% | 5.17µM* | 3.1% | -0.4%
CCn1ncc(/C=C/C(=O)Nc2c(C)nn(Cc3ccc(Cl)cc3Cl)c2C)c1C | u | i | u | i | 4.1% | 10.3µM*
Cc1cccc(C[C@H](C(=O)O)N2C(=O)c3ccc(C(=O)O)cc3C2=O)c1 | 3.3% | x | 3.5% | x | x | x
CCC(OC(=O)c1cc2sccc2n1C)C(=O)NCC1CCCO1 (configuration not stated) | -4.4% | i | 17.3% | 23.1µM* | 5.5% | -4.1%
COc1ccc2c(c1)CSC(c1ccccc1)C2=O (configuration not stated) | x | i | x | i | x | x
CC1CCN(C(=O)c2ncn3c2c(=O)[nH]c2ccc(Br)cc23)CC1 | x | i | x | i | x | x
COc1cc(-c2cc(C(=O)Nc3ccc(S(=O)(=O)Nc4ncccn4)cc3)c3ccccc3n2)cc(OC)c1OC | 11.2µM* | i | -35.1% | i | 4.6% | -12.6%
O=C(Nc1ccc(Cl)c(Cl)c1)c1ccc(Cl)c(Cl)c1 | 1.6% | i | u | i | 0.3% | 0.0%
COc1ccc(N2C(=O)CC(N(CCc3ccc(S(N)(=O)=O)cc3)C(=S)Nc3ccccc3)C2=O)cc1 (configuration not stated) | 3.2% | i | 21.9% | i | 11.3% | 15.8%
CCCn1c(SC(C(=O)Nc2cc(C)ccc2OC)c2ccccc2)nc2ccccc2c1=O (configuration not stated) | u | i | 20µM* | u | 19.3% | x
Cc1c(-c2ccccc2)oc2c(C(=O)N3CCN(c4ccccc4F)CC3)cccc2c1=O | u | u | -2.5% | 4.61µM* | 0.4% | -4.0%
CCOC(=O)N1CCN(Cc2nc(N)nc(Nc3ccc(Oc4ccccc4)cc3)n2)CC1 | u | i | 32.8% | 13µM* | u | 0.5%
CCOC(=O)[C@]12CCCC=C1N(Cc1ccco1)C(=O)[C@H](CC(=O)NCc1cccc3ccccc13)C2 | x | i | x | u | x | x
CCOc1ccc(CCNC(=O)Cn2cccc2C(=O)c2ccccc2C)cc1OCC | -8.0% | i | 0.4% | 4.61µM* | -0.6% | -5.0%
Cc1ccc(-c2n[nH]c(=O)c3ccccc23)cc1S(=O)(=O)Nc1ccccc1 | u | u | u | 20.6µM* | u | 1.0%
CCn1c(CNC(=O)c2ccc(OC)cc2)nnc1SCC(=O)Nc1ccccc1 | x | i | x | i | x | x
CC1=C(C(=O)Nc2ccccc2)C(c2cccnc2)n2nc(SCc3ccccc3F)nc2N1 (configuration not stated) | x | i | x | u | x | x
